Records with an inconclusive call do not appear. The source made the active and inactive calls. Unless noted, calls follow the shape of the dose curve; as a rule, active = well fitted curve in the direction sought with a large enough effect; inconclusive = small, poorly fitted or top-dose-only effect, or another doubt; inactive = no such curve, though single readings can be large; an effect the other way counts as inactive or inconclusive.
Legend:
[1] = Cell Viability - BJ (AID 421; calls by dose curve;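 also: potency is read from the fitted curve at half-maximal effect; cells exposed to compound for 40 hours at 37 °C before readout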); settings: BJ fibroblast viability, qHTS
How it was run: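 Quantitative HTS: ATP depletion in BJ cells after 40 hr compound exposure in complete culture medium, detected with CellTiter-Glo; AC50 from standard Hill fits.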

[2] = Cell Viability - Jurkat (AID 426;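 active = dose-dependent loss of cell ATP signal giving a full or clear fitted curve, ranked by lower potency value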; also: potency is read from the fitted curve at half-maximal effect); settings: qHTS
How it was run: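 Jurkat (clone E6-1, human T-cell leukemia) cells, 5000/well in complete medium, were exposed to compound for 40 hr at 37 °C. Viability was read as intracellular ATP by CellTiter-Glo luminescence; AC50 came from Hill fits of concentration-response data.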

[3] = Cell Viability - Hek293 (AID 427;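 active = compounds whose dose-response curve shows a full or clear partial loss of cell viability, called from curve shape rather than a numeric limit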;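 also: potency is read from the fitted curve at half-maximal effect; cells exposed to compound for 40 hours at 37 °C before reading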); settings: qHTS
How it was run: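 AC50 values derive from Hill-modelled concentration-response of ATP-based luminescence, normalized between DMSO-only and 100 uM tamoxifen controls. Cells were exposed in complete culture medium for 40 hr at 37 °C before detection.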

[4] = Cell Viability - HepG2 (AID 433; calls by dose curve;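 also: potency is read from the fitted curve at half-maximal effect; potency for ATP loss meaning cytotoxicity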); settings: qHTS
How it was run: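 Cytotoxicity is scored as loss of intracellular ATP in HepG2 cells exposed to compounds for 40 h. Concentration-response curves, normalized to DMSO and 100 uM tamoxifen, give AC50 values.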

[5] = Cell Viability - SK-N-SH (AID 435; calls by dose curve;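 also: potency is read from the fitted curve at half-maximal effect; compound exposure lasted 40 h at 37 °C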); settings: SK-N-SH neuroblastoma cell viability qHTS
How it was run: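 Cells seeded at 1500 per well and incubated 5 hr at 37 °C. Compound added, then 40 hr at 37 °C. CellTiter-Glo added, 20 min at room temperature, luminescence read.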

[6] = Cell Viability - N2a (AID 540); settings: N2a mouse neuroblastoma cell viability; activity change, negative = cytotoxicity: at 92.2 µM (top of the series);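 also: plate controls were DMSO alone for no effect and tamoxifen control for full effect; nearly all actives have a fitted effect of over 45% in size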
How it was run: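 Mouse neuroblastoma N2a cells (1500/well) were preincubated 5 hr at 37 °C, then exposed to compounds for 40 hr at 37 °C in complete medium. Viability was read as intracellular ATP by CellTiter-Glo luminescence; AC50 from Hill fits.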

[7] = Cell Viability - NIH 3T3 (AID 541); settings: NIH 3T3 cell viability, qHTS; series mostly up to 92.2 µM;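 also: plate controls were DMSO alone for no effect and tamoxifen positive control for full effect; nearly all actives have a fitted effect of over 25% in size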
How it was run: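 NIH 3T3 mouse embryo fibroblasts (1000 cells/well) were plated in complete medium and treated with compound for 40 hr at 37 °C. Viability was read as intracellular ATP by CellTiter-Glo luminescence; AC50 values came from Hill-equation fits of concentration-response data.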

[8] = Cell Viability - HUV-EC-C (AID 542); settings: HUV-EC-C endothelial cell viability, qHTS; series mostly up to 92.2 µM; also: % is scaled to controls: 0 for no effect and ±100 for the full control effect; nearly all actives have a fitted effect of over 35% in size
How it was run: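 HUV-EC-C normal human vascular endothelial cells, 1000 cells/well, pre-incubated 5 hr at 37 °C, then exposed to compounds for 40 hr at 37 °C in complete medium. Viability measured as intracellular ATP by CellTiter-Glo luminescence; AC50 from Hill fits.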

[9] = Cell Viability - H-4-II-E (AID 543); settings: H-4-II-E rat hepatoma viability; series mostly up to 92.2 µM; also: % is scaled to controls: 0 for no effect and ±100 for the full control effect; nearly all actives have a fitted effect of over 35% in size
How it was run: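 Rat hepatoma H-4-II-E cells (1500/well) were plated, incubated 5 hr at 37 °C, then exposed to compounds for 40 hr at 37 °C. Cellular ATP was read by CellTiter-Glo luminescence; AC50 came from Hill-equation fits of concentration-response data.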

[10] = Cell Viability - SH-SY5Y (AID 544); settings: SH-SY5Y neuroblastoma cell viability; series mostly up to 92.2 µM; also: nearly all actives have a fitted effect of over 55% in size
How it was run: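 Human neuroblastoma SH-SY5Y cells (1500/well) in complete medium were exposed to compounds for 40 hr at 37 °C; intracellular ATP was then quantified by CellTiter-Glo luminescence after 20 min at room temperature. AC50 came from Hill-equation concentration-response fits.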

[11] = Cell Viability - Renal Proximal Tubule (AID 545); settings: renal proximal tubule cells viability; series mostly up to 91.7 µM; also: nearly all actives have a fitted effect of over 40% in size
How it was run: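 Cytotoxicity is scored as a concentration-dependent drop in cellular ATP in primary rat renal proximal tubule cells exposed for 40 hr. AC50 derives from Hill modelling.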

[12] = Cell Viability - Mesenchymal (AID 546); settings: mesenchymal cells viability, qHTS; series mostly up to 91.7 µM;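 also: cells exposed to compound for 40 hours before reading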
How it was run: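 AC50 values reflect the drop in intracellular ATP in a human kidney mesenchymal line derived from normal glomeruli. Treatment lasts 40 hr at 37 °C in complete medium, and the signal comes from CellTiter-Glo luminescence.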

[13] = Cellular Toxicity (caspase-3) HepG2 (AID 654); settings: HepG2 caspase-3 activation, luminescence, 0% = DMSO only, 100% = tamoxifen; series mostly up to 92.2 µM;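 also: cells exposed to compound for 16 hours before reading; 0% = DMSO alone and 100% = caspase signal from 100 µM tamoxifen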
How it was run: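 HepG2 cells (1500/well) in complete medium were treated with compounds for 16 hr at 37 °C. Caspase-3/7 activity was then read as luminescence from peptide-aminoluciferin cleavage. AC50 came from Hill fits, normalized to DMSO and 100 uM tamoxifen.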

[14] = NFAT Signaling Pathway (AID 444; active = well fitted curve in either direction with a large enough effect, not every such curve was filed as active;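 also: carbachol stimulus at about its EC50 of 1 µM final; % is scaled to controls: 0 for no effect and ±100 for the full control effect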); settings: Jurkat NFAT-bla M1, carbachol, beta-lactamase ratio, 5 h; at 17.2 µM (top of the series)
How it was run: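 Read-out: CCF4 FRET ratio (460 nm/530 nm) after 1 h RT dye loading, used for %activity and AC50 from titration series. Cells: Jurkat NFAT-β-lactamase/M1 line, treated with compound plus 1 uM carbachol for 5 h, 37 °C.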

[15] = Stat Signaling Pathway (AID 446; active = well fitted curve in either direction with a large enough effect, not every such curve was filed as active;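 also: ME-180 cervical cancer cells given 40 pM IL-6 alongside compound; SIE-controlled beta-lactamase reporter measured as 460/530 nm FRET emission ratio; % is scaled to controls: 0 for no effect and ±100 for the full control effect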); settings: ME-180 (cervical carcinoma) SIE beta-lactamase reporter, IL-6 stimulated, 5 h; at 17.2 µM (top of the series)
How it was run: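 IL-6/STAT signaling read in ME-180 cells via an SIE beta-lactamase reporter. Stimulus was 40 pM IL-6 (its AC50) for 5 hrs, so both activation and inhibition register.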

O=C(O)COc1ccccc1
inactive: Potency [1] > 92 µM | Potency [2] > 92 µM | Potency [3] > 92 µM | Potency [4] > 92 µM | Potency [5] > 92 µM | activity change, negative = cytotoxicity [6] -9.54% | Potency [7] | Potency [8] | Potency [9] | Potency [10] | Potency [11] | Potency [12] | outcome [13]

CN(C)[C@@H]1C(=O)C(C(N)=O)=C(O)[C@@]2(O)C(=O)C3=C(O)c4c(O)cccc4[C@@](C)(O)[C@H]3[C@H](O)[C@@H]12
inactive: Potency [1] > 92 µM | Potency [3] > 92 µM | Potency [4] > 92 µM | Potency [5] > 92 µM | activity change, negative = inhibition [14] 0.604% | activity, negative = inhibition [15] 3.84% | activity change, negative = cytotoxicity [6] 0.531% | Potency [7] | Potency [8] | Potency [9] | Potency [10] | Potency [11] | Potency [12] | outcome [13]

O=[N+]([O-])c1c2ccccc2cc2ccccc12
inactive: Potency [1] > 92 µM | Potency [2] > 92 µM | Potency [3] > 92 µM | Potency [4] > 92 µM | Potency [5] > 92 µM | activity change, negative = cytotoxicity [6] -0.277% | Potency [7] | Potency [8] | Potency [9] | Potency [11] | Potency [12] | outcome [13]

CCCCC(CC)COC(=O)c1ccccc1C(=O)OCC(CC)CCCC (stereo not drawn)
inactive: Potency [1] > 92 µM | Potency [2] > 92 µM | Potency [3] > 92 µM | Potency [4] > 92 µM | Potency [5] > 92 µM | activity change, negative = cytotoxicity [6] -29.3% | Potency [8] | Potency [9] | Potency [10] | Potency [11] | Potency [12] | outcome [13]

Nc1ccc(Sc2ccc(N)cc2)cc1
inactive: Potency [1] > 92 µM | Potency [2] > 92 µM | Potency [3] > 92 µM | Potency [4] > 92 µM | Potency [5] > 92 µM | activity change, negative = cytotoxicity [6] -14% | Potency [7] | Potency [8] | Potency [10] | Potency [11] | Potency [12] | outcome [13]

Reference: PubChem BioAssay (NCATS)
